Measurements taken from the supplement of paper PMC9433436.
± gives the standard deviation of the averaged measurements. Whole data set: some 4,100 sequences, median “relative kcat/Km (krel) vs genomic leader AAAGAU” near 1.7, cut for the highest 2% near 6.5. Many of the other results were omitted from the sample, so the highest values are more common in it than they were.

Target: T1, E. coli RNase P holoenzyme (M1 P RNA + rnpA protein) (UniProt P0A7Y8)
T1 sequence: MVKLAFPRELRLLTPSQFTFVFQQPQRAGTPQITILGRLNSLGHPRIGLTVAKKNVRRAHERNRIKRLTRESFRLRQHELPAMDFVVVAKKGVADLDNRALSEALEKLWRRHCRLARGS
Test: relative kcat/Km (krel) vs genomic leader AAAGAU (relative (reference leader = 1)); higher = faster RNase P cleavage
Procedure: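 HTS-Kin: a pool of ptRNA-Met (21C construct) with all 4096 combinations of 5' leader nucleotides N(-6) to N(-1) was processed in vitro by E. coli RNase P (P RNA + rnpA/C5 protein) under multiple-turnover conditions at 37 C, pH 8, 17.5 mM MgCl2. Residual substrate was Illumina-sequenced at several fractions reacted, and relative kcat/Km (krel) was computed by internal competition kinetics, calibrated to the genomic leader (AAAGAU = 1). The listed hexamer is the varied N(-6)..N(-1) leader (DNA letters), and it sits between a fixed 5' stem-loop flank (GCAUGCACGAAAGUGCGUGCUAUGAA) and the mature tRNA-Met starting GGCUACGUAGCUCAGUUGG. Two technical replicates are averaged.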

[1] = fraction of substrate reacted: ~26-29% (28.66% repeat 1, 26.4% repeat 2)
[2] = fraction of substrate reacted: ~9-10% (9.79% repeat 1, 9.1% repeat 2)
[3] = fraction of substrate reacted: ~13-16% (15.68% repeat 1, 13.17% repeat 2)

Sequence	relative kcat/Km [1]	relative kcat/Km [2]	relative kcat/Km [3]
GTCGTA	3.88 ± 0.79	2.55 ± 1.1	2.7 ± 0.23
GGCAAC	3.36 ± 0.68	2.31 ± 1.6	2.29 ± 0.56
TTGAGA	3.09 ± 0.91	2.45 ± 0.5	2.31 ± 0.38
ATAACT	1.79 ± 0.75	1.28 ± 0.37	1.21 ± 0.2
GACAAA	6.91 ± 2.5	4.01 ± 1.6	4.49 ± 0.5
AAGATT	2.06 ± 0.8	1.89 ± 0.21	1.82 ± 0.21
GGGTTC	0.82 ± 0.16	0.445 ± 0.035	0.916 ± 0.37
ATCCGT	2.3 ± 2.1	–	–
TAGTAT	6.5 ± 3.2	3.26 ± 0.97	4.14 ± 0.84
GATGAG	0.577 ± 0.44	–	–
ATCGAC	6.92 ± 2	3.59 ± 0.99	4.75 ± 0.93
AGAAAA	3.92 ± 1.1	3.05 ± 0.94	2.65 ± 0.37
TTCCTG	1.68 ± 1.1	–	–
CCGCCT	1.54 ± 0.38	1.45 ± 0.15	–
ATCCAC	6.76 ± 2.2	4.03 ± 1.7	4.47 ± 0.19
TTCCAA	8.56 ± 3.5	4.78 ± 1.8	6.03 ± 0.65
CGATAT	6.68 ± 3	3.51 ± 0.4	5.17 ± 2.6

Sequence	relative kcat/Km [1]	relative kcat/Km [2]	relative kcat/Km [3]
ATCTGG	1.46 ± 0.34	0.825 ± 0.53	–
AGGCTC	0.722 ± 0.43	–	–
TCGTAA	6.16 ± 2.7	3.3 ± 0.9	3.79 ± 0.62
TGTCAT	6.84 ± 3.2	3.5 ± 1.3	4.28 ± 1.1
CCCACT	2.79 ± 0.067	1.87 ± 1.1	1.27 ± 0.14
CAAGCT	1.37 ± 0.37	1.48 ± 1.3	0.905 ± 0.4
TTGCCG	0.519 ± 0.071	–	–
TTCTGG	1.66 ± 0.46	0.949 ± 0.38	0.819 ± 0.094
GTCGTC	4.02 ± 1.6	3.09 ± 1.7	2.79 ± 0.12
TGGTAG	0.538 ± 0.38	–	–
CCATAG	1.95 ± 0.2	–	0.327 ± 0.075
GGATGG	0.8644 ± 0.0076	–	–
GGCTCC	2.25 ± 0.7	2.56 ± 0.54	1.96 ± 0.23
GGGCTT	0.481 ± 0.22	–	–
TGTTAC	8.19 ± 3.8	3.59 ± 1.3	5.21 ± 1.2
ACAGCG	1.17 ± 0.16	–	–
